# KB-V1 MDR tox: kills drug-selected multidrug resistant KB-V1 cells; KB-V1 MDR cells viability, CellTiter-Glo, 72 h; Potency, µM (top dose mostly 46.1 µM), hits mostly cytotoxic; 400,000 tested, 3.4% active; also: % is scaled to controls: 0 for no effect and ±100 for the full control effect; nearly all actives have a fitted effect of over 60% in size
#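 In this primary screen, KB-V1 cells overexpressing P-gp are incubated with library compounds (lowest to highest concentration) for 72 h at 37 degrees C before a luminescent ATP viability read.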
# ATXN2 expr inh: reduces ATXN2 reporter expression in HEK-293 cells; AID 1745845; HEK-293 ATXN2-luciferase reporter, luminescence, 24 h; Potency, µM (titrated, usually from 57 µM), without a hit: top-dose activity change, negative = inhibition, hits mostly inhibitors; 360,000 tested, 0.72% active; also: % is scaled to controls: 0 for no effect and ±100 for the full control effect; nearly all actives have a fitted effect of over 55% in size
#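 ATXN2-luciferase reporter cells (luciferase flanked by upstream and downstream ATXN2 gene portions) were treated 24 h at 37 °C with compounds at up to 57 uM. SteadyGlo luminescence gave expression; GF-AFC fluorescence gave viability.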
# S2 tox: viability counter-screen for ATXN expression inhibitors; S2 cells (HEK-293 line with an ATXN2-luciferase reporter) viability, CellTiter-Fluor protease fluorescence, 24 h; Potency, µM (series often up to 56.7 µM), actives largely listed as cytotoxic; 400,000 tested, 0.49% active; also: nearly all actives have a fitted effect of over 40% in size
# HT1080 IDH1KD tx: kills HT-1080 cells with IDH1 knockdown. Potency, µM (doses to about 46.1 µM), for inactives: top-dose activity, negative = toxicity, actives largely listed as cytotoxic. HT-1080 IDH1 knockdown viability, ATP luminescence, 48 h. 360,000 tested, 2% active. AID 686971;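 also: 0% = DMSO wells and -100% = cell-free medium wells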
#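 Knockdown cells (IDH1KD HT-1080) received compounds 2 h after plating at 750 cells/well and were kept 48 h at 37 °C in 5% FBS RPMI. A CellTiter-Glo luminescence read gave % activity for curve fitting.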
# HT1080NT lethal: kills 2HG-producing HT-1080-NT fibrosarcoma cells; HT-1080-NT fibrosarcoma viability, CellTiter-Glo ATP luminescence, 48 h; Potency, µM (top dose mostly 46.1 µM), without a hit: at the highest dose activity, negative = less viability, actives largely listed as cytotoxic; 360,000 tested, 1.6% active;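 also: NT is the 2HG producing partner of a matched IDH1 knockdown line; 0% = DMSO-treated cells and -100% = media-only wells without cells; nearly all actives have a fitted effect of over 55% in size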
#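 Luminescent CellTiter-Glo readout after 48 hours of compound exposure at 37 degrees C defined viability of HT-1080-NT cells. Activity was normalized to DMSO wells and cell-free media wells; concentration-response curves were fitted and assigned curve classes.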
# KB-3-1 cytotox: KB-3-1 parental cell cytotoxicity; KB-3-1 viability, CellTiter-Glo ATP luminescence, 72 h; Potency, µM (doses to about 46.1 µM), most hits filed as cytotoxic; AID 1347075; 400,000 tested, 1.4% active; also: % is scaled to controls: 0 for no effect and ±100 for the full control effect; nearly all actives have a fitted effect of over 60% in size
#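 Using CellTiter-Glo luminescence, growth of non-resistant KB-3-1 adenocarcinoma cells is assessed 72 h after pin-tool compound addition at 37 °C. Normalized responses across the concentration series yield fitted curves.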
# Starred values were filed as active, the others as inactive; i = inactive; ? = inconclusive; . = no result shown. Hits are enriched below; roughly 6.2% of the tested compounds scored in any of these assays. Calls follow the shape of the dose curve; as a rule, active = well fitted curve in the direction sought with a large enough effect; inconclusive = small, poorly fitted or top-dose-only effect, or another doubt; inactive = no such curve, though single readings can be large; an effect the other way counts as inactive or inconclusive. Potency is read from the fitted curve at half-maximal effect.
SMILES,KB-V1 MDR tox,ATXN2 expr inh,S2 tox,HT1080 IDH1KD tx,HT1080NT lethal,KB-3-1 cytotox
CCOc1cccc(C2C(C(=O)c3ccc(C)o3)=C(O)C(=O)N2Cc2ccncc2)c1 (centres undefined),i,2%,i,-5%,2%,i
O=C(c1cccc(N2CCCC2=O)c1)N1CCN(c2cccc(Cl)c2)CC1,?,.,i,13µM*,?,5.2µM*
O=C(Nc1ccn(Cc2ccc(Cl)cc2)n1)c1ccc2c(c1)OCO2,i,19%,i,-4%,-27%,i
CCCCNC(=S)Nc1ccc(Cl)cc1,16µM*,15%,i,-3%,-4%,i
COc1cccc(NC(=O)c2ccc(CN3CCc4ccccc4C3)cc2)c1,i,70%,i,-18%,-10%,i
COCCN(CC(=O)Nc1cccc(C)c1C)C(=O)c1cc2c(s1)CCC2,7.3µM*,-7%,i,0%,0%,i
COc1cccc(CNC(=O)NCc2noc3ccc(C)cc23)c1,i,-3%,i,.,.,i
Cn1c(=O)n(C)c2cc(N3CCCCC3)c(NC(=O)c3ccc(C(C)(C)C)cc3)cc21,?,2%,i,.,.,i
COc1ccccc1-c1cc(C(=O)NC(C)c2ccccc2)no1 (centres undefined),21µM*,3%,i,?,23%,i
CCOc1cc(CNc2ccc(N3CCOCC3)cc2)cc(Br)c1OCC,?,-30%,i,?,-18%,?
C[C@@]12C(=O)Nc3ccccc3C(=O)N1[C@H]1c3cc(Br)ccc3OC[C@@H]1[C@@H]2c1ccccc1,i,-29%,i,5.8µM*,?,?
CC(C)(C)NC(=O)c1ccc2c(c1)N(CC(=O)N1CCCC1)C(=O)C(C)(C)O2,?,-22%,i,-1%,3%,i
COc1ccccc1-c1noc(CCC(=O)Nc2cccc(C(F)(F)F)c2)n1,21µM*,-26%,?,-19%,0%,?
COc1ccc(S(=O)(=O)n2nc(-c3cc(OC)c(OC)c(OC)c3)cc2N)cc1OC,i,6%,i,-3%,-24%,i
COc1ccc(OC)c(C2=NOC(C(=O)N3CCCc4ccccc43)C2)c1 (centres undefined),16µM*,24%,i,-1%,0%,i
CC(=O)Nc1ccc(NC(=O)c2nc(S(=O)(=O)Cc3cccc(C)c3)ncc2Cl)cc1,?,?,?,5.8µM*,9.2µM*,5.2µM*
COc1cc(OC)c(/C=C/c2ccc3ccccc3[n+]2[O-])c(OC)c1,i,.,.,.,.,i
Cc1ccc(COc2ccccc2-c2cc(C(=O)N/N=C/c3cccnc3)[nH]n2)cc1,?,?,?,6.5µM*,?,?
Cc1ccc(NC(=O)CSc2nc3ccc(NC(=O)c4cccs4)cc3s2)c(C)c1,i,9%,i,.,.,?
NC[C@H]1O[C@H](O[C@H]2[C@@H](O)[C@@H](O[C@H]3O[C@H](CO)[C@@H](O)[C@H](N)[C@@H]3O)[C@H](N)C[C@@H]2N)[C@H](N)C[C@H]1O,.,-11%,.,.,.,.
CC(C)(C)C(=O)Nc1nc2nc(-c3ccccc3)cc(=O)n2[nH]1,i,0%,i,.,.,i
CCS(=O)(=O)Nc1cc(C(=O)N2CCCN(C=O)CC2)c2c(c1)nc(-c1ccccc1)n2C,.,.,i,.,.,.
CN(C)S(=O)(=O)c1ccc(NC(=O)CSc2nc3ccccc3n2-c2ccccc2)cc1,i,-21%,i,-2%,-8%,i
Cc1ccnc(N2C(=O)c3cccc4c([N+](=O)[O-])ccc(c34)C2=O)c1,i,?,.,2.8µM*,5µM*,i
COc1cccc(C(=O)Nc2ccc3[nH]c(=O)[nH]c3c2)c1OC,0.73µM*,12%,.,6%,0%,1.2µM*
SMILES,KB-V1 MDR tox,ATXN2 expr inh,S2 tox,HT1080 IDH1KD tx,HT1080NT lethal,KB-3-1 cytotox
CCCC(C(=O)NC1CCCC1)N(CC1CCCO1)C(=O)c1snc(C(N)=O)c1N (centres undefined),4.1µM*,-8%,i,-5%,-4%,i
CCC(C)c1ccc(NC(=O)C2CCN(c3ccc(C(F)(F)F)cn3)CC2)cc1 (centres undefined),i,-13%,i,?,?,i
CC(C(=O)Nc1ccccc1)C(=O)Nc1ccccc1,i,-3%,i,-2%,-20%,i
Cc1ccc(CN2CCC(Oc3cccc(C(=O)N(C)CCN(C)C)c3)CC2)cc1C,i,-18%,i,21µM*,?,i
Cc1ccc(/C=C/c2onc(C)c2S(=O)(=O)N2CCC(C(=O)Nc3ccccc3C(F)(F)F)CC2)cc1,?,9%,i,.,.,i
COc1ccc(-n2sc3ccc(F)cc3c2=O)cc1,?,?,25µM*,?,?,?
COC(=O)c1nnn(CC(=O)Nc2ccc(Br)c(C)c2)c1N,i,6%,i,.,.,i
Cc1cccc(C(=O)NC(=S)NNC(=O)c2ccc(Cl)cc2)c1,?,-38%,?,8.2µM*,?,?
COC1CCN(Cc2cn(Cc3ccccc3)nc2-c2cc3ccccc3o2)CC1,?,?,?,26µM*,?,?
CCCC1=C(C(=O)OCC)C(c2ccc(N(C)C)cc2)n2ncnc2N1 (centres undefined),18µM*,4%,?,-23%,-14%,?
N#C/C(=C(/O)c1ccc(Br)s1)c1nc2ccccc2[nH]1,?,-1%,i,?,?,6.5µM*
Cc1cc([N+](=O)[O-])ccc1NC(=O)CSc1nccn1C,i,13%,i,.,.,i
COc1cccc(-c2sc3ccccc3c2-c2ccc(OCCN(C)C)cc2)c1,?,22µM*,.,16µM*,?,?
O=C(Nc1cccc(Cl)c1)c1ccc2nc(Cc3ccccc3)oc2c1,?,?,?,.,.,15µM*
CC(C)(C)CC(C)(C)N=C1Nc2ccc(Cl)cc2N[C@]12C[C@H]1CCCC(=O)N3CC[C@@H](C2)[C@@H]13,21µM*,.,.,.,.,?
Cc1cc(=O)[nH]c2nc(N)ccc12,i,.,.,.,.,?
NS(=O)(=O)c1ccc(NC(=O)Nc2ccc(C(F)(F)F)cc2)cc1,i,-7%,i,21µM*,?,i
Cc1ccc(NC(=O)CSc2ccccc2NC(=O)c2cccc(Cl)c2)cc1Cl,?,2%,i,12%,3%,i
O=C(NC(c1ccc(-c2ccccc2)cc1)c1cnccn1)C1CCN(CCOc2ccc(F)cc2)CC1 (centres undefined),i,?,?,16µM*,?,?
CCCC(=O)O[C@]1(C(=O)CC)CC[C@H]2[C@@H]3CCC4=CC(=O)CC[C@]4(C)[C@H]3[C@@H](O)C[C@@]21C,.,-18%,i,.,.,.

# Screens: PubChem BioAssay, National Center for Advancing Translational Sciences (NCATS)
